PubChem BioAssay AID1159580 (chemical genetic matrix, 2015)
Among all 5,500 compounds or so, about 2,000 (36%) were called active. Not shown: some 18% with an inconclusive outcome. Cut-off read from the data, not from the text of the source: active = normalized growth mostly below about 0.91 (no sharp cut-off); inconclusive = no clear call, values can overlap the other calls; inactive = mostly above about 0.92. Some of the results follow.

Experiment: chemical genetic growth profiling, strain panel (AID 1159580);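 note: tested at 20 µM; growth read once vehicle control cultures reached saturation at 30 °C; 1 = growth at the plate median or of vehicle wells; lower values mean less growth of the strain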
Conditions: S. cerevisiae deletion strains, growth OD

Measured: normalized growth

Oc1c(I)cc(Cl)c2cccnc12
active: locus YAL021C, strain ccr4, hits give low values 0.0783 | locus YAL026C, strain drs2, hits give low values 0.0852 | locus YAL030W, strain snc1, hits give low values 0.074 | locus YBL061C, strain skt5, hits give low values 0.0782 | locus YBR009C, strain hhf1, hits give low values 0.0791 | locus YBR023C, strain chs3, hits give low values 0.0818 | locus YBR171W, strain sec66, hits give low values 0.115 | locus YBR231C, strain swc5, hits give low values 0.0829 | locus YBR279W, strain paf1, hits give low values 0.0782 | locus YCL011C, strain gbp2, hits give low values 0.0716 | locus YCL016C, strain dcc1, hits give low values 0.0859 | locus YCL061C, strain MRC1, hits give low values 0.0889 | locus YCL069W, strain vba3, hits give low values 0.0861 | locus YCR088W, strain abp1, hits give low values 0.0839 | locus YDL005C, strain med2, hits give low values 0.0947 | locus YDL040C, strain nat1, hits give low values 0.0731 | locus YDR001C, strain nth1, hits give low values 0.0804 | locus YDR069C, strain doa4, hits give low values 0.0805 | locus YDR137W, strain rgp1, hits give low values 0.12 | locus YDR159W, strain sac3, hits give low values 0.115 | locus YDR195W, strain ref2 0.156 | locus YDR297W, strain sur2, hits give low values 0.074 | locus YDR334W, strain swr1, hits give low values 0.0896 | locus YDR335W, strain msn5, hits give low values 0.0873 | locus YDR392W, strain spt3, hits give low values 0.119 | locus YEL003W, strain gim4, hits give low values 0.0685 | locus YEL037C, strain rad23, hits give low values 0.0804 | locus YEL061C, strain CIN8 (second series), hits give low values 0.0788 | locus YER015W, strain faa2, hits give low values 0.0769 | locus YER016W, strain bim1, hits give low values 0.0802 | locus YER111C, strain swi4, hits give low values 0.103 | locus YER155C, strain BEM2 (second series), hits give low values 0.127 | locus YFR010W, strain ubp6, hits give low values 0.0904 | locus YGL167C, strain pmr1, hits give low values 0.0969 | locus YGL173C, strain kem1, hits give low values 0.088 | locus YGL227W, strain vid30, hits give low values 0.0887 | locus YGL240W, strain doc1, hits give low values 0.104 | locus YGL253W, strain hxk2, hits give low values 0.0777 | locus YHR013C, strain ard1, hits give low values 0.139 | locus YHR027C, strain rpn1, hits give low values 0.0784 | locus YHR030C, strain SLT2, hits give low values 0.148 | locus YHR079C, strain IRE1, hits give low values 0.134 | locus YHR142W, strain chs7, hits give low values 0.104 | locus YJL092W, strain hpr5, hits give low values 0.0829 | locus YJL095W, strain BCK1 (second series), hits give low values 0.0763 | locus YJL095W, strain BCK1, hits give low values 0.127 | locus YJL115W, strain asf1, hits give low values 0.101 | locus YJL129C, strain trk1, hits give low values 0.102 | locus YJL154C, strain vps35, hits give low values 0.0859 | locus YJL164C, strain tpk1, hits give low values 0.0769 | locus YJL166W, strain qcr8, hits give low values 0.0785 | locus YJR066W, strain TOR1, hits give low values 0.00414 | locus YKL160W, strain elf1, hits give low values 0.0922 | locus YKR026C, strain gcn3, hits give low values 0.0898 | locus YKR091W, strain srl3, hits give low values 0.0766 | locus YLL001W, strain dnm1, hits give low values 0.0857 | locus YLL026W, hits give low values 0.0726 | locus YLL041C, strain sdh2, hits give low values 0.0731 | locus YLR027C, strain aat2, hits give low values 0.071 | locus YLR113W, strain HOG1, hits give low values 0.163 | locus YLR221C, strain rsa3, hits give low values 0.0761 | locus YLR258W, strain gsy2, hits give low values 0.0743 | locus YLR262C, strain YPT6 (second series), hits give low values 0.0974 | locus YLR320W, strain mms22, hits give low values 0.0998 | locus YLR342W, strain FKS1, hits give low values 0.0803 | locus YLR357W, strain rsc2, hits give low values 0.172 | locus YLR370C, strain arc18, hits give low values 0.0859 | locus YLR384C, strain iki3, hits give low values 0.0798 | locus YML120C, strain ndi1, hits give low values 0.0749 | locus YMR058W, strain fet3, hits give low values 0.0885 | locus YMR125W, strain sto1, hits give low values 0.106 | locus YMR129W, hits give low values 0.0728 | locus YMR205C, strain PFK2, hits give low values 0.11 | locus YMR231W, strain pep5, hits give low values 0.0867 | locus YNL071W, strain lat1, hits give low values 0.0765 | locus YNL183C, strain NPR1, hits give low values 0.00429 | locus YNL209W, strain ssb2, hits give low values 0.076 | locus YNL248C, strain rpa49, hits give low values 0.104 | locus YNL322C, strain KRE1 (second series), hits give low values 0.0819 | locus YNR049C, strain mso1, hits give low values 0.0835 | locus YOR001W, strain rrp6, hits give low values 0.0849 | locus YOR070C, strain gyp1, hits give low values 0.106 | locus YOR080W, strain dia2, hits give low values 0.0874 | locus YOR083W, strain WHI5, hits give low values 0.0797 | locus YOR106W, strain vam3, hits give low values 0.0829 | locus YOR231W, strain MKK1, hits give low values 0.122 | locus YOR265W, strain rbl2, hits give low values 0.072 | locus YOR270C, strain vph1, hits give low values 0.139 | locus YOR290C, strain snf2, hits give low values 0.0977 | locus YPL051W, strain arl3, hits give low values 0.0807 | locus YPL078C, strain atp4, hits give low values 0.0919 | locus YPL106C, strain sse1, hits give low values 0.139 | locus YPL240C, strain hsp82, hits give low values 0.0779 | locus YPL256C, strain CLN2, hits give low values 0.143
